# Assay results: PubChem BioAssay (NCI)
# This is part of a sample that, as a whole, favours compounds with a hit. Of some 83,000 tested, about 20% had one in any assay.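 Each cell line was grown in a 96-well plate and treated with one concentration of compound for 48 hours. Values below 10 were considered active.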 Unmarked numbers belong to inactive results. Active and inactive are the calls of the source.
# What was measured:
# Experiment in all cases: NCI-60 one-dose screen, 48 h (100 = growth as untreated, 0 = no growth, -100 = all killed)
# Details in all cases: 10 µM unless noted
# NCI-H23 lung = tested on: NCI-H23 lung
# NCI-H226 lung = tested on: NCI-H226 lung
# NCI-H322M lung = tested on: NCI-H322M lung
# HOP-62 NSCLC = tested on: HOP-62 NSCLC
# NCI-H460 lung = tested on: NCI-H460 lung
# HOP-92 NSCLC = tested on: HOP-92 NSCLC
# NCI-H522 lung = tested on: NCI-H522 lung
# A549/ATCC NSCLC = tested on: A549/ATCC NSCLC
# 786-0 renal = tested on: 786-0 renal
# COLO 205 colon = tested on: COLO 205 colon
# DU-145 prostate = tested on: DU-145 prostate
# K-562 leukemia = tested on: K-562 leukemia
# MDA-MB-231 breast = tested on: MDA-MB-231 breast
# RXF 393 renal = tested on: RXF 393 renal
# SF-268 CNS = tested on: SF-268 CNS
# SF-295 CNS = tested on: SF-295 CNS
# SF-539 CNS = tested on: SF-539 CNS
# UACC-257 melanoma = tested on: UACC-257 melanoma
# M14 melanoma = tested on: M14 melanoma
# MALME-3M melanoma = tested on: MALME-3M melanoma
Compound,growth (NCI-H23 lung) [%],growth (NCI-H226 lung) [%],growth (NCI-H322M lung) [%],growth (HOP-62 NSCLC) [%],growth (NCI-H460 lung),growth (HOP-92 NSCLC),growth (NCI-H522 lung),growth (A549/ATCC NSCLC),growth (786-0 renal) [%],growth (COLO 205 colon) [%],growth (DU-145 prostate) [%],growth (K-562 leukemia),growth (MDA-MB-231 breast) [%],growth (RXF 393 renal),growth (SF-268 CNS) [%],growth (SF-295 CNS) [%],growth (SF-539 CNS) [%],growth (UACC-257 melanoma) [%],growth (M14 melanoma) [%],growth (MALME-3M melanoma)
COCC(N)=O,103,99,100,95,108%,94.5%,100%,104%,92,111,98.4,91.8%,108,108%,103,102,96,116,105,
CC(=O)OCC1OC(n2cnc3c(=S)nc(N)[nH]c32)C(OC(C)=O)C1OC(C)=O (stereo unspecified),88.3,68.2,77.3,49.3,67.2%,28.4%,83.5%,105%,66,120,53.1,,63.5,,76.8,40,85.7,,37.6,84.4%
CCOC(=O)/C(C#N)=C\c1c[nH]c2ccccc12,86.5,79.8,110,80.7,109%,81.6%,70.4%,105%,114,98.7,111,,80.9,,101,107,103,105,97.1,116%
Cc1ccc2nc(N)nnc2c1,94.6,103,112,105,112%,71.9%,99%,109%,98.4,141,98.4,108%,127,,98.2,118,103,127,99.2,
Cc1ccc(C(C)C)c(OCC(=O)O)c1,107,105,107,101,107%,98%,111%,90.8%,102,107,121,108%,107,114%,97.5,101,103,88.3,108,
Cc1ccc(NCN2C(=O)c3ccccc3C2=O)c(C)n1,112,103,103,110,111%,102%,112%,107%,95.8,112,107,108%,115,114%,105,106,116,105,97.6,
NNC(=O)N/N=C1\C(=O)N(c2nccs2)C(=O)C(=O)C1c1nc2ccccc2s1 (stereo unspecified),95.6,89.1,105,81.3,101%,98.6%,83.1%,75.8%,118,98.6,103,,90.4,106%,96.3,109,106,68.9,105,98.7%
Cc1cccc2ccccc12,104,97,103,102,104%,100%,97.3%,96.9%,97.9,117,114,,101,111%,102,97.4,89.8,101,97.7,103%
Cc1cc2c3ccc(C)[n+](C)c3ccc2n1C,23.3,80.9,99.5,33.8,61.7%,44.4%,49.7%,-0.921% (active),53.4,10.7,46.7,,33.6,61.6%,19,26.4,67.5,32.2,92.7,46.9%
OC(CCN1CCCCC1)(c1ccccc1)c1ccccc1,98.6,104,97.6,110,116%,85.6%,98.4%,104%,98.1,103,115,,105,91.7%,104,111,117,100,99.2,95.4%
CC(CO)(CO)C(=O)O,110,96.8,99.3,95.7,105%,86.3%,101%,102%,105,,105,101%,108,99.5%,104,,97.9,98.4,103,90.4%
Oc1cc(O)c2c(c1)O[C@H](c1ccc(O)c(O)c1)[C@@H](O)C2,95.2,96.6,105,107,113%,98.5%,89.5%,97%,106,108,,104%,98.4,113%,,97.8,111,101,112,103%
O=C(c1cccc(C(=O)c2ccc3c4c(cccc24)C(=O)N(c2ccccc2)C3=O)c1)c1ccc2c3c(cccc13)C(=O)N(c1ccccc1)C2=O,82.6,78.6,113,101,104%,85.5%,85%,103%,106,,,89.8%,91.1,102%,97.2,103,98.7,92,99.2,101%
COC(=O)c1ccccc1C(=O)c1c(C)cc(C)cc1C,94.7,89.5,101,95.1,105%,107%,87.5%,84.4%,104,,104,96.7%,97.4,111%,102,102,,99.6,108,99.1%
CC(=O)Nc1ncc(S(=O)(=O)c2ccc([N+](=O)[O-])cc2)s1,117,105,113,93.2,113%,110%,94.3%,103%,98,,113,99.3%,123,115%,100,112,113,104,97.3,118%
CCOc1ccc2c(c1)c(C)cc(C)[n+]2CC,43.5,82.8,83.2,80.7,109%,54.2%,46.1%,45.4%,79.4,,,47.2%,91.3,96.3%,95.2,54.3,88.7,76,102,101%
O=CNCCc1ccccc1,102,98.9,106,90.8,111%,88.5%,104%,96.8%,102,103,,89.9%,105,111%,110,95.8,115,103,102,130%
Clc1ccc(C(SCc2ccccc2)SCc2ccccc2)cc1,86.1,86.3,111,92.1,98.3%,83%,80.5%,97.6%,111,90.1,,92.7%,99.9,88%,91,102,97.2,88.2,88.2,75.8%

Compound,growth (NCI-H23 lung) [%],growth (NCI-H226 lung) [%],growth (NCI-H322M lung) [%],growth (HOP-62 NSCLC) [%],growth (NCI-H460 lung),growth (HOP-92 NSCLC),growth (NCI-H522 lung),growth (A549/ATCC NSCLC),growth (786-0 renal) [%],growth (COLO 205 colon) [%],growth (DU-145 prostate) [%],growth (K-562 leukemia),growth (MDA-MB-231 breast) [%],growth (RXF 393 renal),growth (SF-268 CNS) [%],growth (SF-295 CNS) [%],growth (SF-539 CNS) [%],growth (UACC-257 melanoma) [%],growth (M14 melanoma) [%],growth (MALME-3M melanoma)
COC1=C(OC)C(=O)C(SC/C=C(\C)CCCC(C)CCCC(C)CCCC(C)C)=CC1=O (stereo unspecified),14,40.9,67.4,38.3,2.16% (active),-13.1% (active),-6.14% (active),17.8%,66,,32,8.26% (active),15.5,-0.159% (active),28.7,16.5,16.9,13.6,26.9,5.25% (active)
Clc1ccc(-c2noc(/C=C\c3ccccc3)n2)cc1,101,93.1,87.1,106,109%,99.3%,87%,87.9%,99.4,,108,94.6%,109,104%,106,89.9,101,104,101,95%
OCC(O)COc1ccc(Cl)cc1Cl (stereo unspecified),105,106,95.1,88.4,111%,130%,79.5%,72.6%,93.4,,110,88.6%,97.8,115%,105,97.5,,79.6,95.9,94.8%
Nc1nnc2cc(F)ccc2n1,90.6,96.3,106,101,107%,85.2%,99.8%,113%,105,,102,97.2%,102,,99.6,,107,110,99.3,107%
CC(C)N(C(=O)c1ccccc1)C(C)C,106,93.6,114,109,106%,97.8%,101%,98.8%,106,,117,103%,119,106%,105,105,98.3,104,97,114%
CCCC(=O)c1cccs1,95.3,93.2,112,99.9,105%,84.7%,107%,99.3%,92.1,,109,112%,104,102%,105,95.7,93.7,92.5,105,107%
ClCC(Cl)C1CCC(Cl)C(Cl)C1 (stereo unspecified),105,119,107,111,107%,105%,102%,98.2%,96.8,,102,105%,113,125%,98.1,95.9,96.6,101,101,99.5%
CN(C)Cc1ccccn1,101,108,96.3,104,109%,114%,91.9%,93.1%,97,,120,107%,98.8,99.5%,111,101,92.1,99,97.9,98.7%
CSCC[C@@H]1C(=O)N(C)[C@H](C(C)(C)C)N1C(=O)c1ccccc1,101,102,97.6,103,112%,108%,107%,101%,106,,106,114%,111,111%,94.8,108,107,100,105,
COC1C(=O)CCC2(CO2)C1(O)C1(C)OC1CCC(C)C (stereo unspecified),69.5,85.2,76.8,71.5,20.5%,67.5%,62.8%,56.2%,81.2,,48.7,47.6%,107,69.5%,74.6,72.9,88,39.9,56.5,103%
CCCc1cccc(CCC)c1NC(=O)Nc1cc(Cl)cc(Cl)c1,101,98.1,96.8,104,118%,98.8%,85.7%,93.8%,93.9,,107,100%,90.2,116%,94.9,109,92.4,86,101,87.5%
c1ccc(Nc2ccccn2)nc1,95.9,89,100,95.9,96.5%,95.8%,88.2%,109%,97.6,,120,90.5%,97.1,97.9%,102,99.3,94.6,95.3,99.9,83.4%
OCCNc1ccccc1,95.6,97.7,104,105,106%,92.7%,99.5%,103%,99.9,,103,104%,104,109%,97.2,108,95.9,108,97.8,102%
CC1CCC(C(C)(C)[N+](C)(C)C)CC1 (stereo unspecified),100,100,106,96.9,107%,101%,106%,95.9%,96.1,,102,116%,103,111%,95.8,101,96,99.6,98.1,96.1%
CN(C)c1ccc(/C=C/C(=O)c2ccc(NC(N)=O)cc2)cc1,96.9,104,97,94.1,102%,103%,95.3%,84.5%,97.1,,98.8,64.6%,,107%,99,98.8,81.1,89.9,86.8,82.3%
CN=S(=O)(OCCCCCOS(=O)(=NC)c1ccc(C)cc1)c1ccc(C)cc1 (stereo unspecified),89.1,86,101,101,55.7%,,116%,119%,99.3,113,85.7,70.4%,97.2,123%,99,91.6,90.7,124,96.9,100%
CCCCn1cnc2c(=O)[nH]cnc21,106,107,104,105,119%,89.3%,98.6%,107%,105,111,,97.7%,98.4,118%,110,100,104,121,103,158%
